Measurements as given in PubChem BioAssay (EPA / NIEHS).
Results filed as inconclusive are left out. Activity calls are given as the source filed them. How the source made its calls: active means hit-call score of the fitted dose curve at least 0.9, where 1 is the maximum; inconclusive means response in the unintended direction; inactive means score below 0.9.

biological target: Peroxisome proliferator-activated receptor gamma (Homo sapiens) (UniProt P37231); test: ATG_PPARg_TRANS: Attagene TRANS-FACTORIAL HepG2 Assay for human Peroxisome Proliferator-activated Receptor-gamma (PPARg) (AID 2283007)
Protocol: ATG_TRANS is a cell-based, multiplexed-readout assay that uses HepG2, a human liver cell line, with measurements taken at 24 hours after chemical dosing in a 24-well plate.ATG_PPARg_TRANS is one of 30 assay component(s) measured or calculated from the ATG_TRANS assay. It is designed to make measurements of mRNA induction, a form of inducible reporter, as detected with fluorescence intensity signals by Reverse transcription polymerase chain reaction (RT-PCR) and Capillary electrophoresis technology.Data from the assay component ATG_PPARg_TRANS was analyzed into 1 assay endpoint. This assay endpoint, ATG_PPARg_TRANS, was analyzed in the positive analysis fitting direction relative to DMSO as the negative control and baseline of activity. Using a type of inducible reporter, measures of mRNA for gain-of-signal activity can be used to understand the reporter gene at the transcription factor-level as they relate to the gene PPARG. Furthermore, this assay endpoint can be referred to as a primary readout, because this assay has produced multiple assay endpoints where this one serves a reporter gene function. To generalize the intended target to other relatable targets, this assay endpoint is annotated to the nuclear receptor intended target family, where the subfamily is non-steroidal.
Human liver HepG2 cells are transiently transfected with multiple reporter transcription units (MRTUs) in 6-well plates using FuGene 6 reagent (Roche; 3 ml FuGene/1 mg DNA). The MRTU constructs are regulated by a cis-regulating element (promoter). […] A major difference between the CIS and TRANS system is that in CIS activities of endogenous TFs are measured, whereas the TRANS assay evaluates changes in activities of exogenous, chimeric NR-Gal4 proteins. […] At the end of 24 hour incubation, total RNA was isolated using TriZol reagent (Invitrogen). The isolated RNA is then reverse-transcribed using oligo(dT) primer and Mo-MLV reverse transcriptase (Invitrogen) with DNAse I (Ambion) treatment for 30 min. The one-tenth of the produced cDNA was amplified by PCR using Taq DNA polymerase (Invitrogen) and two reporter sequence-specific primers. The PCR products were fluorescently labeled by primer extension with 6-arboxyfluorescein (6-FAM) 5'-labeled reporter sequence-specific primer (2 min at 95 C, 20 s at 68 C and 10 min at 72 C) and these products were digested with 5U of HpaI (New England Biolabs) for 2h at 37 C. The fragments were purified using Qiaquick PCR columns (Qiagen), analyzed on an ABI 3130xL genetic analyzer (Applied Biosystems) with peak positions identified by using a set of X-rhodamine (ROX)-labeled MapMarker1000 molecular weight standards (BioVentures). The raw capillary electrophoresis data was processed using Attagraph software (Attagene).

Chain of Peroxisome proliferator-activated receptor gamma (Homo sapiens) (P37231 whole entry, looked up): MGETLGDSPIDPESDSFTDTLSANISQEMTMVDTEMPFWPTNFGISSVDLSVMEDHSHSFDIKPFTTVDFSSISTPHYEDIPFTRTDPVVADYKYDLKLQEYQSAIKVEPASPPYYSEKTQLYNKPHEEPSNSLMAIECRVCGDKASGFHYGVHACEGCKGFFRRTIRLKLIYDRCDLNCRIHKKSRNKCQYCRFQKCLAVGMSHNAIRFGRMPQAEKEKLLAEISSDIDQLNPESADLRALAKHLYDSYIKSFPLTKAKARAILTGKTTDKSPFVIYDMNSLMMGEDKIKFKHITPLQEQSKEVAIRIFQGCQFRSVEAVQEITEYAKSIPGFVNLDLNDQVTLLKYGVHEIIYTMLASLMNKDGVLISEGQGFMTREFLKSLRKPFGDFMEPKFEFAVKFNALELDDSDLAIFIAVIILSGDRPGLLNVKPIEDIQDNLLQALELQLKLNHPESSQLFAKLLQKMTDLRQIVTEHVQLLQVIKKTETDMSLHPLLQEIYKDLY

| SMILES | AC50 | outcome |
| --- | --- | --- |
| C=CC(=O)OCC(Br)CBr (stereo not given) | 51.6 µM (active) | – |
| CCOC(=O)c1ccccc1C(=C1C=C(Br)C(=O)C(Br)=C1)c1cc(Br)c(O)c(Br)c1 | 3.1 µM (active) | – |
| CCCCCCOc1cc(C)c(O)c(C)c1C | 11.1 µM (active) | – |
| O=C(Nc1cccc(C(F)(F)F)c1)c1cc(Br)cc(Br)c1O | 2.57 µM (active) | – |
| Cc1cnc(NC(=O)C2=C(O)c3ccccc3S(=O)(=O)N2C)s1 | 40.4 µM (active) | – |
| CN(C)c1ccc(C(=N)c2ccc(N(C)C)cc2)cc1 | 26.6 µM (active) | – |
| CN(C)c1ccc(N=Nc2ccccc2C(=O)O)cc1 | 27.5 µM (active) | – |
| Cc1cccc(OCCOc2cccc(C)c2)c1 | 25.7 µM (active) | – |
| CC(C)(Oc1ccc(C2CC2(Cl)Cl)cc1)C(=O)O (stereo not given) | 30.6 µM (active) | – |
| Cc1cc(C)c(C)cc1C | – | inactive |
| COC(=O)/C=C/C(C)=C\C=C\C(C)=C\C=C\C=C(C)\C=C\C=C(C)\C=C\C(=O)O | 27.9 µM (active) | – |
| O=C(O)CCCC[C@@H]1SC[C@@H]2NC(=O)N[C@@H]21 | – | inactive |
| Cc1ccc([N+](=O)[O-])cc1S(=O)(=O)O | – | inactive |
| O=C(Nc1ccccc1SSc1ccccc1NC(=O)c1ccccc1)c1ccccc1 | 17.7 µM (active) | – |
| CC=CC(F)(F)C(F)(F)C(F)(F)F | – | inactive |
| CCN(CC)c1ccc(C(=O)c2ccccc2C(=O)O)c(O)c1 | 30 µM (active) | – |
| O=C(Nc1ccccc1)c1ccccc1O | 55.9 µM (active) | – |
| SCCc1cnccn1 | – | inactive |
| C=CC(C)(CCC=C(C)C)OC(=O)C(C)C (stereo not given) | – | inactive |
| CCCC(C)CCC(C)=O (stereo not given) | – | inactive |

| SMILES | AC50 | outcome |
| --- | --- | --- |
| C=C1[C@H]2CC[C@@H]3[C@H]2C(C)(C)CCC[C@]13C | – | inactive |
| CC(=O)OCCC1CCCCC1 | – | inactive |
| CC(=O)Oc1ccc(C)cc1 | – | inactive |
| C=CCOc1c(Br)cc(Br)cc1Br | – | inactive |
| O=C1CCCCCCCCCCCCCCCO1 | 100 µM (active) | – |
| CC(=O)c1ccc[nH]1 | – | inactive |
| CC(C)=CCC[C@H](C)CCO | – | inactive |
| CCN(CCC#N)c1ccc(N=Nc2c(Cl)cc([N+](=O)[O-])cc2Cl)cc1 | 16.3 µM (active) | – |
| CCCCCCCCc1ccc(Nc2ccc(CCCCCCCC)cc2)cc1 | – | inactive |
| OCCCS | – | inactive |
| CCCCCCCCO[C@@H]1O[C@H](CO)[C@@H](O)[C@H](O)[C@H]1O | – | inactive |
| CCCCCCCCC(=O)OCC | – | inactive |
| CC1=NC(C)OC1C (stereo not given) | – | inactive |
| O=S1(=O)OC(c2ccc(O)cc2)(c2ccc(O)cc2)c2ccccc21 | – | inactive |
| CC(C)C1=CC2=CC[C@@H]3[C@](C)(CCC[C@@]3(C)C(=O)O)[C@H]2CC1 | 43.9 µM (active) | – |
| Cc1ccc2oc(=O)ccc2c1 | – | inactive |
| CCOC(=O)CC | – | inactive |
| CC(=O)OC(C)C | – | inactive |
| CCCCCCCCCCOS(=O)(=O)O | 22.6 µM (active) | – |
| O=C1CC2CC1C1CCCC21 (stereo not given) | – | inactive |
